# Laboratory results taken from PubChem BioAssay (NCATS).
# Where “and” joins values, the source holds several entries; their conditions need not be identical. Equal values may be shown once. Results filed as inconclusive are left out. A call without a number means that no potency is given here. More than one record can exist for a structure, and the calls need not agree. Calls of active or inactive are those of the source. Calls follow the shape of the dose curve; as a rule, active = well fitted curve in the direction sought with a large enough effect; inconclusive = small, poorly fitted or top-dose-only effect, or another doubt; inactive = no such curve, though single readings can be large; an effect the other way counts as inactive or inconclusive.
# Key:
# [1] = target: Glutathione peroxidase 1 (Homo sapiens) (UniProt P07203); assay: Primary qHTS Assay for Inhibitors of Recombinant Selenoprotein Glutathione Peroxidase 1 (GPX1) (AID 1845191); also: nearly all actives have a fitted effect of over 65% in size; also: potency is read from the fitted curve at half-maximal effect
# Chain of Glutathione peroxidase 1 (Homo sapiens) (P07203 whole entry, looked up): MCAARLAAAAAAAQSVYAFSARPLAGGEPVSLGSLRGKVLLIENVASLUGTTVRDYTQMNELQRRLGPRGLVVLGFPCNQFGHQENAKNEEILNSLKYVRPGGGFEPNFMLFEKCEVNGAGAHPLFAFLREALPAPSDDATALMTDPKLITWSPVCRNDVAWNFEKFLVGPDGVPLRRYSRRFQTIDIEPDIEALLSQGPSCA
# Outline: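 NADPH consumption tracked by fluorescence at 340/450 nm between t=0 and t=15 min, room temperature. Final mix: 10 nM GPX1, 100 nM glutathione reductase, 1 mM GSH, 0.5 mM NADPH, 0.5 mM cumene hydroperoxide, 0.01% BSA; 30 min compound–enzyme preincubation.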
# [2] = target: Phospholipid hydroperoxide glutathione peroxidase GPX4 (Homo sapiens) (UniProt P36969); assay: Primary qHTS Assay for Inhibitors of Recombinant Selenoprotein Glutathione Peroxidase 4 (GPX4) (AID 1845192); also: nearly all actives have a fitted effect of over 65% in size
# Chain of Phospholipid hydroperoxide glutathione peroxidase GPX4 (Homo sapiens) (P36969 whole entry, looked up): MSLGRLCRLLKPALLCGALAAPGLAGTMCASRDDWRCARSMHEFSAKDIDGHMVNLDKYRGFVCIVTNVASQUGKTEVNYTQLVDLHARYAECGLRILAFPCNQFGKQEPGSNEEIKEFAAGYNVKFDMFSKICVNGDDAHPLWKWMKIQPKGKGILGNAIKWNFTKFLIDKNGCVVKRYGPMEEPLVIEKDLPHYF
# Outline: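 NADPH consumption followed by fluorescence at 340/450 nm, t=0 and after 15 min at room temperature. Reaction started with cumene hydroperoxide (0.5 mM final) after 30 min compound–GPX4 preincubation; final 200 nM GPX4, 100 nM GR, 1 mM GSH, 0.5 mM NADPH.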
# [3] = target: Luciferin 4-monooxygenase (Photinus pyralis) (UniProt P08659); assay: Primary firefly luciferase (FLuc) qHTS assay for identification of artifact compounds. (AID 1845220); also: nearly all actives have a fitted effect of over 60% in size
# Outline: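 Compounds sat 15 min at room temperature with 10 uM luciferin and 10 uM ATP (pH 7.6 Tris acetate). Firefly luciferase (10 nM final) was then added, and luminescence was read 5 min later. Data normalized to no-enzyme and DMSO controls were Hill-fitted.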
# [4] = Primary fluorescence-based thiol-reactive (MSTI) qHTS assay for identification of artifact compounds. (AID 1845221); also: nearly all actives have a fitted effect of over 65% in size; also: potency is read from the fitted curve at half-maximal effect;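 as to activity change, negative = thiol reactive: series mostly up to about 54 µM; thiol-reactive compounds lower the probe fluorescence signal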
# Outline: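 First, 4 uM MSTI in 2% DMSO/PBS pH 7.4 was dispensed; next, compounds were added; then plates sat 1 h at room temperature without light. Finally, emission at 598 nm was recorded.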
# [5] = system: Nanoluciferase (engineered Oplophorus gracilirostris luciferase); assay: Primary Nanoluciferase (NLuc) qHTS assay for identification of artifact compounds. (AID 1845222); also: series mostly up to about 54 µM
# Outline: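 Luminescence from secreted NLuc (filtered, 1:55-diluted S16 cell medium) read 5 min after Nano-Glo substrate; compounds preincubated 15 min, RT. Hill fits of inhibition normalized to DMSO and no-enzyme.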
# [6] = Primary redox qHTS assay for identification of artifact compounds. (AID 1845223)
# Outline: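 Redox-cycling detection via DTT (250 uM final) oxidation coupled to Amplex Red (25 uM)/HRP (250 mU/mL) in HBSS. 15 min preincubation plus 30 min after DTT, room temperature. Ex/Em 525/598 nm; 4-parameter Hill fit against DMSO and 10 uM DA3003.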
SMILES,Potency [1],Potency [2],Potency [3],Potency [4],Potency [5],Potency [6],outcome [3],"activity change, negative = thiol reactive [4]","activity, negative = inhibition [5]",redox activity (% of DA3003) [6]
CN(C)CCN(Cc1ccc(-c2ccc(CNCCc3ccccc3)cc2)cc1)C(=O)CCC1CCCC1,inactive,inactive,inactive,inactive,inactive,inactive,,,,
C=C1C(=O)O[C@@H]2[C@H]1CC[C@H](C)C(CCC(=O)O)C2(C)O (some centres undefined),inactive,inactive,inactive,inactive,inactive,inactive,,,,
Cn1c(=O)c2c(ncn2Cc2ccc(C(C)(C)C)cc2)n(C)c1=O,inactive,inactive,inactive,inactive,inactive,inactive,,,,
Nc1nc(O)c(C2=C3C(=Nc4ccccc43)C(=O)NCC2)[nH]1,inactive,inactive,inactive,inactive,inactive,inactive,,,,
Cc1cccc(-c2[nH]ncc2-c2ccc(F)c(-c3cnn(CCO)c3)c2)n1,inactive,inactive,inactive,inactive,inactive,inactive,,,,
O=C(NCCN1CCOCC1)c1cc2c(Oc3ccc(NC(=O)C4(C(=O)Nc5ccc(F)cc5)CC4)cc3)ccnc2[nH]1,inactive,inactive,inactive,inactive,inactive,inactive,,,,
O=C(Nc1ccc(Cl)cc1)c1ccccc1NCc1ccncc1,inactive,inactive,inactive,inactive,inactive,inactive,,,,
CC(=O)[C@H]1CC[C@H]2[C@@H]3CC=C4C[C@@H](OS(=O)(=O)O)CC[C@]4(C)[C@H]3CC[C@]12C,inactive,inactive,inactive,inactive,inactive,inactive,,,,
COC(=O)c1cc(Br)cnc1N1CCC(NC2CCCCC2)C(O)C1 (centres undefined),inactive,inactive,inactive,inactive,inactive,inactive,,,,
COC1=CC(=O)O/C1=C(/OC)[C@@H]1O[C@H]1c1ccccc1,inactive,inactive,inactive,inactive,inactive,inactive,,,,
O=c1[nH]c2cccc(N3CCN(Cc4ccc(-c5ccccc5)cc4)CC3)c2o1,inactive,inactive,inactive,inactive,inactive,inactive,,,,
COc1cc2nc(C3CC3)nc(N3CCN(c4ccccc4OC)CC3)c2cc1OC,inactive,inactive,inactive,inactive,inactive,inactive,,,,
O=C1C(Cc2ccc(O)cc2)N2C(=O)CCN(C(=O)NCc3ccccc3)C2CN1Cc1cccc2ccccc12 (centres undefined),inactive,inactive,inactive,inactive,inactive,inactive,,,,
CCO[C@H]1CN(C2CCC(O)(c3ccc4c(c3)OCO4)CC2)C[C@@H]1NC(=O)CNC(=O)c1cccc(C(F)(F)F)c1 (some centres undefined),inactive,inactive,inactive,inactive,inactive,inactive,,,,
Fc1ccc(-c2cncc(CN3CCN(c4cccc5c4OCCO5)CC3)c2)cc1,inactive,inactive,inactive,inactive,inactive,inactive,,,,
CN(C)CC#CCCC(=O)C(O)(c1ccccc1)C1CCC1 (centres undefined),inactive,inactive,inactive,inactive,inactive,inactive,,,,
CC1(C)CC[C@]23CO[C@@]4(CCC5[C@@]6(C)CC[C@H](O[C@@H]7OC[C@H](O[C@@H]8O[C@H](CO)[C@@H](O)[C@H](O)[C@H]8O[C@@H]8OC[C@@H](O)[C@H](O)[C@H]8O)[C@H](O)[C@H]7O)[C@@](C)(CO)C6CC[C@@]5(C)[C@]4(C)CC2=O)[C@@H]3C1 (some centres undefined),inactive,inactive,,,,,inactive [at 11.6 µM],249% [at 11.5 µM] (inactive),3.95% [at 11.6 µM] (inactive),-0.913% [at 11.5 µM] (inactive)
C=C1C(=O)O[C@@H]2C3C(=C(C)[C@@H](O)[C@@H](OC(=O)/C(=C/C)COC(C)=O)[C@@H]12)C(=O)[C@H]1O[C@@]31C (some centres undefined),inactive,inactive,inactive,inactive,inactive,inactive,,,,
Cn1cc(-c2ccc3c(c2)CCN3C(=O)Cc2cccc(C(F)(F)F)c2)c2c(N)ncnc21,inactive and 18.3 µM (active),inactive,inactive,29.9 µM (active),inactive,inactive,,,,
CCC(C)C(=O)OC12C(OC(C)=O)C(C)C3(O)C(C=C(CO)CC4(O)C(=O)C(C)=CC43)C1C2(C)C (centres undefined),inactive,inactive,inactive,inactive,inactive,inactive,,,,
C=C(CCC1C(C)(O)CCC2C(C)(C)C(O)CCC12C)C(O)CO (centres undefined),inactive,inactive,inactive,13.1 µM (active),inactive,inactive,,,,
COc1cc(C(=O)NCC2(N(C)C)CCCC2)cc(OC)c1OCc1ccccc1,inactive,inactive,inactive,inactive,inactive,inactive,,,,
Cc1csc2c(N[C@@H](C)CN3CCN(S(=O)(=O)c4ccc(Cl)c(Cl)c4)CC3)ncnc12,inactive,inactive,inactive,inactive,inactive,inactive,,,,
Oc1ccc(-c2cnc3ccc(NCc4ccco4)nn23)cc1,inactive,inactive,inactive,5.97 µM (active),inactive,inactive,,,,
C=C[C@H](/C=C\c1ccc(O)cc1)c1ccc(O)cc1,inactive,inactive,inactive,inactive,inactive,inactive,,,,
Fc1ccc(-c2nc(-c3ccccc3F)[nH]c2-c2ccncc2)cc1,inactive,inactive,inactive,inactive,inactive,inactive,,,,
COc1ccc([C@H]2Cc3cccc(O)c3C(=O)O2)cc1OC,inactive,inactive,inactive,inactive,inactive,inactive,,,,
CC(C)(N)c1ncc(-c2ccc(OC(F)(F)F)cc2)[nH]1,inactive,inactive,inactive,inactive,inactive,inactive,,,,
Cc1nc(N2CCN(C(=O)c3ccco3)CC2)c2c3c(sc2n1)CCCC3,inactive,inactive,inactive,inactive,inactive,inactive,,,,
